Source: PubChem BioAssay
FMDV RLuc – shows antiviral activity in FMDV Renilla assay; FMDV replicon cells, Renilla luciferase signal; Potency, µM (doses to about 57.5 µM), most hits filed as inhibitors; 120,000 tested, 0.32% active; AID 1745857; also: nearly all actives have a fitted effect of over 55% in size
FMDV antiviral – FMDV antiviral activity by firefly signal. Potency, µM (titrated, usually from 57.5 µM), actives largely listed as inhibitors. AID 1745856. 120,000 tested, 0.23% active. FMDV antiviral cell assay, firefly luciferase signal; also: nearly all actives have a fitted effect of over 60% in size
Each line names hits and unclear results; the compound was inactive in the other large screens. Sampled rows, rich in hits. Any-hit rate of the full collection: about 0.45%. Calls follow the shape of the full dose curve.

Cc1cccc(-c2nc(C#N)c(NCc3ccccc3)o2)c1	none
COc1cc(OC)c(NC(=O)NCc2ccc3c(c2)CCN3C(=O)c2ccccc2)cc1Cl	FMDV RLuc 22.4µM
Cc1cc(C(=O)Cn2cnc3c2c(=O)n(C)c(=O)n3C)c(C)n1C	none
O=C(CN(c1ccc(Cl)c(Cl)c1)S(=O)(=O)c1ccccc1)N1CCCCCC1	none
CC1Cc2ccccc2N1C(=O)COC(=O)c1ccc(-n2cnnn2)cc1 (centres undefined)	none
Cc1cccc(CN2CCN(C(=O)c3n[nH]c(=O)c4ccccc34)CC2)c1	FMDV RLuc inconclusive, FMDV antiviral 14µM
O=S(=O)(c1cc(F)ccc1F)N1CCN(Cc2cccc3cccnc23)CC1	none
O=C(Nc1ccccc1Br)C1=C(c2ccccc2)S(=O)(=O)CCO1	FMDV RLuc inconclusive
COc1cc(/C=C(\C#N)c2nc3ccccc3[nH]2)ccc1OC(C)C	none
COC(=O)c1sc(=S)n(-c2ccc(C(C)C)cc2)c1N	none
CCN1CCN(CCOc2ccc3c(=O)c(-c4ccc(Br)cc4)coc3c2)CC1	FMDV RLuc inconclusive
CCn1cc(C(=O)Cn2c(C)nc3ccccc32)c2ccccc21	FMDV RLuc 8.91µM, FMDV antiviral inconclusive
Cc1cc(C(C#N)c2ccc(Cl)cc2)c(Cl)cc1NC(=O)c1cc(I)cc(I)c1O (centres undefined)	FMDV RLuc 11µM
CCOc1ccc(S(=O)(=O)N(CC)CC(=O)NCC2CCCO2)cc1 (centres undefined)	none
O=C(CSC1CCCCC1)c1ccccc1Br	none
CCN1CCN(c2nc3ccccc3nc2C(C#N)S(=O)(=O)c2cccc(C)c2)CC1 (centres undefined)	none
CS(=O)(=O)N1CCc2cc(C(=O)c3cc4cc(Br)ccc4o3)ccc21	FMDV antiviral 20µM
CCn1c(CNC(C)c2ccc(F)cc2)nc2cc(S(=O)(=O)N3CCCCC3)ccc21 (centres undefined)	none
Cc1ccc(OCC(=O)NCc2nncn2C)c(C)c1	none
Cc1cc(Nc2cccc(Cl)c2)nc2ccc(NC(=O)C3CCCCC3)cc12	none
O=C(O)c1ccc(CSC(F)F)cc1	none
O=C(CSc1nnc(-c2ccc(S(=O)(=O)N3CCCCCC3)cc2)o1)c1ccc(Cl)cc1	none
Cc1cc(Cl)ccc1NC(=O)CN1c2ccc(S(N)(=O)=O)cc2CC1C (centres undefined)	none
CC(C)c1ccc(NC(=O)CSc2nc(=O)n(Cc3cccnc3)c3c2CCC3)cc1	FMDV RLuc 8.91µM, FMDV antiviral inconclusive
O=C(O)c1cccc(Nc2nc3ccccc3nc2NS(=O)(=O)c2ccc(Br)cc2)c1	none
O=C(Nc1ccc(Cl)c(C(F)(F)F)c1)c1ccc(Cl)cc1Cl	FMDV RLuc inconclusive
CN(C)c1ccc(C=Nc2ccc(Nc3ccccc3)cc2)cc1	none
Cc1cc(O)c2c(C)c(CC(=O)NCCc3cccc(F)c3)c(=O)oc2c1	none
CCN(CC)S(=O)(=O)c1ccc(C(C)NC(=O)c2nn(C)c(=O)c3ccccc23)cc1 (centres undefined)	none
Cc1ccccc1C(=O)NC12CC3CC(CC(C3)C1)C2	none
O=[N+]([O-])c1ccc(N/N=C/c2c[nH]c3ccccc23)c(S(=O)(=O)Nc2ccc(Cl)cc2)c1	FMDV antiviral 25µM
Cc1nc(C)c(-c2ccc(SCC(=O)Nc3ccc(Br)cc3)nn2)s1	FMDV RLuc 2.8µM, FMDV antiviral inconclusive
CC(C)c1ccc(C(=O)Cn2cnc3c2c(=O)n(C)c(=O)n3C)c(C(C)C)c1	FMDV RLuc 10µM, FMDV antiviral 10µM
CC(C)CNC(=O)c1cc2cc(N(C)S(C)(=O)=O)ccc2s1	FMDV RLuc inconclusive
O=C(Nc1ccc(F)c(Cl)c1)c1ccc(-c2ccccc2)cc1	none
CCOc1cc(/C=C(/C#N)c2ccccn2)ccc1OCC(F)(F)F	none
Cc1cccc(NC(=O)CSc2nc3ccc(NC(=O)COc4ccccc4C)cc3s2)c1	FMDV RLuc 5µM, FMDV antiviral inconclusive
O=C(O)/C(=C\C=C\c1ccco1)NC(=O)c1ccccc1	none
Cc1cccc(N2CCN(C(=O)CCCCn3c(=O)[nH]c4ccsc4c3=O)CC2)c1C	FMDV antiviral 14.1µM
O=C(O)c1ccc(C2SCCCS2)cc1	none
CCCSc1ncc(Cl)c(C(=O)N(Cc2ccc(Cl)cc2)Cc2ccco2)n1	none
COc1cccc(C(=O)/C(C#N)=C\c2ccccc2C(F)(F)F)c1	none
O=C1CCc2cc(S(=O)(=O)NCc3ccccc3Cl)cc3c2N1CCC3	none
O=C(Nc1ccc(S(=O)(=O)Nc2cnc3ccccc3n2)cc1)c1ccccc1	none
COc1ccc(NC(=O)CCn2cnc3onc(-c4ccc(F)cc4)c3c2=O)cc1OC	FMDV RLuc 4µM, FMDV antiviral inconclusive
Cc1ccc2cccc(OCCOc3ccc(C#N)cc3)c2n1	none
Nc1nccnc1C(=O)Nc1ccc2ccccc2n1	none
COCCN(CCOC)CC(O)COc1ccc(C#N)cc1 (centres undefined)	none
CCCS(=O)(=O)c1ncc(Cl)c(C(=O)N(Cc2ccccc2)Cc2ccco2)n1	FMDV antiviral 22µM
CCCOc1ccc(C(=O)C(CCC(CNC(C)(C)C)C(=O)c2ccc(OCCC)cc2)CNC(C)(C)C)cc1 (centres undefined)	FMDV RLuc 28µM, FMDV antiviral inconclusive
COc1ccc(-c2nc(C)c(C(=O)N3CCN(C(C#N)c4ccc(F)cc4)CC3)s2)cc1OC (centres undefined)	none
CCNc1sc(C(C)=O)c(N)c1C#N	none
CCc1c(C)nc2nncn2c1NCc1ccc(OC)cc1	none
CCCCc1nc(NCc2ccncc2)c(C#N)c2c1CCCC2	FMDV antiviral inconclusive
COc1ccc(Nc2cc(C)nc(NCc3ccccc3)n2)cc1	none
O=C(CSc1nc(=O)n(Cc2cccnc2)c2c1CCC2)Nc1cccc(Cl)c1	none
CCOc1ccc(-c2nnc(SCC(=O)Oc3ccccc3)o2)cc1	FMDV antiviral 3.55µM
COc1ccc(Cn2c(CCC(=O)Nc3ccc(C)cc3C)nc3cccnc32)cc1	none
CCn1c(C)c(/C=C/c2cc[n+](C)cc2)c2ccccc21	FMDV RLuc 14.1µM, FMDV antiviral inconclusive
O=C(Nc1ccncc1)c1ccc(-c2ccccc2)cc1	FMDV RLuc 3.2µM
O=C(Nc1ccc2oc(-c3cccc(I)c3)nc2c1)c1ccc2c(c1)OCO2	none
CCN(c1ccc(-c2csc(-c3ccsc3)n2)cc1)S(C)(=O)=O	none
CCOc1ccc2nc(NC(=O)CS(=O)(=O)c3ccc(Cl)cc3)sc2c1	FMDV RLuc inconclusive, FMDV antiviral 8.9µM
CCN(c1ccc2sc(C(=O)NCCC(C)C)cc2c1)S(C)(=O)=O	FMDV RLuc 25.1µM, FMDV antiviral inconclusive
CCCCN(C)C(=O)C1CCCN(c2ncnc3onc(C)c23)C1 (centres undefined)	FMDV RLuc 2µM, FMDV antiviral inconclusive
CCCOc1ccc(C(=O)Nc2ccc(NC(=O)c3ccc(Br)cc3)cc2)cc1	none
COC(=O)c1ccc(CO/N=C/c2ccc(Cl)cc2Cl)cc1	FMDV antiviral 7.9µM
COc1ccc(C2CC(=O)Nc3nc(N)sc32)cc1OCc1ccccc1Cl (centres undefined)	none
Cc1ccc(C)c(NC(=O)c2ccc3c(=O)n(-c4ccccc4)c(=O)[nH]c3c2)c1	none
Cc1nccc(CNC(=O)c2ccc3ncsc3c2)n1	none
O=C(NC12CC3CC(CC(C3)C1)C2)c1ccc(-c2nc3ccccc3s2)s1	FMDV antiviral 20µM
COC1C(O)C(C)OC(OC2CCC3(C)C(CC[C@@H]4[C@@H]3CCC3(C)C(C5=CC(=O)OC5)C(O)CC43O)C2)C1O (some centres undefined)	FMDV RLuc 5.62µM, FMDV antiviral 2.24µM
CCC[N+]1(CC#CCC(c2ccccc2)c2ccccc2)CCCCC1	FMDV RLuc 4µM, FMDV antiviral inconclusive
Cc1cccc(NC(=O)c2ccc3c(c2)NC(=O)CS3)c1	none
COc1ccc(Nc2cc(C)nc(Nc3ccc(NC(=O)CC(C)(C)C)cc3)n2)cc1	FMDV RLuc 22µM, FMDV antiviral inconclusive
